Test results reported in PubChem BioAssay (NCATS).
Inconclusive results are not listed. Entries that show only a call come without a potency. Calls of active or inactive are those of the source. Calls follow the shape of the dose curve; as a rule, active = well fitted curve in the direction sought with a large enough effect; inconclusive = small, poorly fitted or top-dose-only effect, or another doubt; inactive = no such curve, though single readings can be large; an effect the other way counts as inactive or inconclusive.

Tests used:
[1] = target: N-terminal Xaa-Pro-Lys N-methyltransferase 1 (Homo sapiens) (UniProt Q9BV86); test: qHTS Assay for Inhibitors of N-terminal methyltransferase 1 (NTMT1): LOPAC validation of the NTMT1 SAHH-coupled ThioGlo3 Assay (AID 1347143); also: nearly all actives have a fitted effect of over 70% in size; also: potency is read from the fitted curve at half-maximal effect
Chain of N-terminal Xaa-Pro-Lys N-methyltransferase 1 (Homo sapiens) (Q9BV86 whole entry, looked up): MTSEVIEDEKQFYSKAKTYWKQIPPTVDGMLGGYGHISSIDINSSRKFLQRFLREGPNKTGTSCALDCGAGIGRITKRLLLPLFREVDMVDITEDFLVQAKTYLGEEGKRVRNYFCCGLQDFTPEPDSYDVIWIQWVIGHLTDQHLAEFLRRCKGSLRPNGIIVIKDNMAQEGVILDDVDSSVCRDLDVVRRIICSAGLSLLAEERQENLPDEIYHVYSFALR
Method in brief: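 Fluorescence read-out (excitation 340nm, emission 450nm) of SAH-derived thiol, measured via SAHH coupling and ThioGlo3, taken immediately and after a 30 min room-temperature reaction, then normalized to the background read. Enzyme: NTMT1 at 125nM; cofactor SAM 100uM in the added reagent.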

[2] = test system: Zika virus NS2B-NS3 protease (unlinked); test: Optimization of GU AMC qHTS for Zika virus inhibitors: Unlinked NS2B-NS3 protease assay (AID 1347151); also: nearly all actives have a fitted effect of over 80% in size; also: potency is read from the fitted curve at half-maximal effect
Method in brief: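 Unlinked protease (25 nM final); buffer 10 mM Tris-HCl pH 8.0 + 0.01% Tween 20; AMC substrate; 15 min RT, dark; Δfluorescence normalized to no-inhibitor/no-enzyme controls; 4-parameter Hill fit.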

[3] = qHTS of pediatric cancer cell lines to identify multiple opportunities for drug repurposing: Confirmatory screen for Saos-2 cells (AID 1347127); settings: Saos-2 osteosarcoma cell viability; also: potency is read from the fitted curve at half-maximal effect; nearly all actives have a fitted effect of over 60% in size
Method in brief: (§1)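 Cells (500-1,000/well) in growth media were settled 5 h at 37 degrees C, then given compounds for 48 h. Viability was read as CellTiter-Glo luminescence. Primary runs used MIPE at 11 points (0.78 nM-46 µM) and NPC at 8 points (0.59 nM-46 µM); follow-ups used 11 points.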

[4] = qHTS of pediatric cancer cell lines to identify multiple opportunities for drug repurposing: Confirmatory screen for OHS-50 cells (AID 1347128); settings: OHS-50 osteosarcoma cells viability;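 also: potency is read from the fitted curve at half-maximal effect; compound exposure lasted 48 h at 37 degrees C; nearly all actives have a fitted effect of over 55% in size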
Method in brief: as §1

[5] = qHTS of pediatric cancer cell lines to identify multiple opportunities for drug repurposing: Confirmatory screen for SK-N-SH cells (AID 1347129); settings: SK-N-SH neuroblastoma cell viability;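 also: potency is read from the fitted curve at half-maximal effect; cells exposed to compound for 48 h before viability read; nearly all actives have a fitted effect of over 60% in size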
Method in brief: as §1

[6] = test system: Zika virus NS2B-NS3 protease; test: Primary screen GU AMC qHTS for Zika virus inhibitors (AID 1347154); also: nearly all actives have a fitted effect of over 70% in size; also: potency is read from the fitted curve at half-maximal effect
Method in brief: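 Unlinked Zika NS2B hydrophilic domain/NS3 protease domain noncovalent complex (25 nM final) in 10 mM Tris-HCl pH 8.0, 0.01% Tween 20, with AMC peptide substrate. Fluorescence (ex 340, em 450 nm) change over 15 min, room temperature; percent inhibition fitted to 4-parameter Hill equation.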

Furin (Homo sapiens) = Furin (Homo sapiens) (UniProt P09958); test: Furin counterscreen qHTS for Zika virus inhibitors (AID 1347149); also: potency is read from the fitted curve at half-maximal effect; nearly all actives have a fitted effect of over 70% in size
Chain of Furin (Homo sapiens) (P09958 whole entry, looked up): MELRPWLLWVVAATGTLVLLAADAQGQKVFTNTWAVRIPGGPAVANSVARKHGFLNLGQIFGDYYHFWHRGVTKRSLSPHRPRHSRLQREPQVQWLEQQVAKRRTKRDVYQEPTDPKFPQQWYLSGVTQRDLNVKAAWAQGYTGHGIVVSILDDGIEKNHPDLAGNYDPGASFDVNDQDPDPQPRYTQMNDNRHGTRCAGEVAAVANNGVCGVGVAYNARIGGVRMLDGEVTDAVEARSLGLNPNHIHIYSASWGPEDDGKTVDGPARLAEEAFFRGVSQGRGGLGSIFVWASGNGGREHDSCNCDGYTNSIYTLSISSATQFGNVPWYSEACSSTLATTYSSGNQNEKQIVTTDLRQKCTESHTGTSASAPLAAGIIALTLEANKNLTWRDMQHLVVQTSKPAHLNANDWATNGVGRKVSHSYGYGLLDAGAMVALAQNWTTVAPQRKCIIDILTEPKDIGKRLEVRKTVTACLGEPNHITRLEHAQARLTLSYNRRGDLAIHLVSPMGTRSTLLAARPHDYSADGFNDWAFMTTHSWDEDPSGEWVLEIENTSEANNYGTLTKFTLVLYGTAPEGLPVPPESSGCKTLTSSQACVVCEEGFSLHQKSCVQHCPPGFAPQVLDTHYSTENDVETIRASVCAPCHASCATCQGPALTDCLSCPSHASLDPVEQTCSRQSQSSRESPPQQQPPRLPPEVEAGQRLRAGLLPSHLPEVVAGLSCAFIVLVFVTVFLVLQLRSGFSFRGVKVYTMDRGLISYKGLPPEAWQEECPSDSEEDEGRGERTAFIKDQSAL
Method in brief: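 Fluorogenic cleavage of BOC-RVRR-AMC (2 microM final, Km ~15 µM) was monitored (ex 340, em 450 nm) at 37C after 15 min RT preincubation of 5 nM furin with compounds in HEPES pH 7.0 buffer with CaCl2 and Triton X-100. Percent inhibition was fitted to a 4-parameter Hill curve.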

[7] = test system: Zika virus NS2B-NS3 protease (linked construct); test: Confirmatory screen NINDS AMC qHTS for Zika virus inhibitors (AID 1347152); also: potency is read from the fitted curve at half-maximal effect; nearly all actives have a fitted effect of over 70% in size
Method in brief: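 Enzyme (1 nM, linked construct) was preincubated with compound for 15 minutes at room temperature in 10 mM Tris-HCl pH 8.0 with 0.01% Tween 20. Bz-Nle-Lys-Arg-Arg-AMC was then added to 10 microM, and AMC fluorescence was recorded immediately and after 15 minutes.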

[8] = test system: Zika virus NS2B-NS3 protease (unlinked complex); test: Confirmatory screen GU AMC qHTS for Zika virus inhibitors (AID 1347153)
Method in brief: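 Noncovalent NS2B hydrophilic domain/NS3 protease complex (25 nM) in 10 mM Tris-HCl pH 8.0, 0.01% Tween 20 was preincubated 15 min at room temperature with compounds. Then 10 µM AMC substrate (Km 18.3 µM) was added; fluorescence was read over 15 min and fitted to a 4-parameter Hill equation.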

[9] = Confirmatory screen NINDS Rhodamine qHTS for Zika virus inhibitors (AID 1347161); also: potency is read from the fitted curve at half-maximal effect; nearly all actives have a fitted effect of over 60% in size
Method in brief: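 Each compound, titrated, sat 15 min with 25 nM linked protease before 1.5 microM Rhodamine110 substrate went in. Fluorescence gain over the next 15 min, in pH 8.0 Tris with Tween 20, gave Hill-fitted curves.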

[10] = Vero cells viability qHTS for Zika virus inhibitors (AID 1347167)
Method in brief: (§2)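 Counter-screen for cytotoxicity of hits from NS2B-NS3 protease qHTS. Overnight-attached cells (2.5 x 10^5 cells/mL, DMEM/4% FBS) were dosed in titration, incubated 24 to 48 hours, then assayed by CellTiter Glo.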

[11] = HepG2 cells viability qHTS for Zika virus inhibitors (AID 1347168)
Method in brief: as §2

[12] = Tertiary RLuc qRT-PCR qHTS assay for Zika virus inhibitors (AID 1347169); also: top concentration of the series differs between compounds; nearly all actives have a fitted effect of over 55% in size
Method in brief: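 Vero, 1,000 cells/well, o/n 37 C; cpd pinned in DMSO; ZIKV-RLuc Cambodian, MOI 1-2, 48-72 h 37 C; live-cell RLuc substrate, lum read at 1-1.5 h.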

[13] = target: Lysine-specific demethylase 5B (Homo sapiens) (UniProt Q9UGL1); test: Optimization screen for KDM5B Histone Demethylases FDH coupled qHTS against the LOPAC library (AID 1347166)
Chain of Lysine-specific demethylase 5B (Homo sapiens) (Q9UGL1 whole entry, looked up): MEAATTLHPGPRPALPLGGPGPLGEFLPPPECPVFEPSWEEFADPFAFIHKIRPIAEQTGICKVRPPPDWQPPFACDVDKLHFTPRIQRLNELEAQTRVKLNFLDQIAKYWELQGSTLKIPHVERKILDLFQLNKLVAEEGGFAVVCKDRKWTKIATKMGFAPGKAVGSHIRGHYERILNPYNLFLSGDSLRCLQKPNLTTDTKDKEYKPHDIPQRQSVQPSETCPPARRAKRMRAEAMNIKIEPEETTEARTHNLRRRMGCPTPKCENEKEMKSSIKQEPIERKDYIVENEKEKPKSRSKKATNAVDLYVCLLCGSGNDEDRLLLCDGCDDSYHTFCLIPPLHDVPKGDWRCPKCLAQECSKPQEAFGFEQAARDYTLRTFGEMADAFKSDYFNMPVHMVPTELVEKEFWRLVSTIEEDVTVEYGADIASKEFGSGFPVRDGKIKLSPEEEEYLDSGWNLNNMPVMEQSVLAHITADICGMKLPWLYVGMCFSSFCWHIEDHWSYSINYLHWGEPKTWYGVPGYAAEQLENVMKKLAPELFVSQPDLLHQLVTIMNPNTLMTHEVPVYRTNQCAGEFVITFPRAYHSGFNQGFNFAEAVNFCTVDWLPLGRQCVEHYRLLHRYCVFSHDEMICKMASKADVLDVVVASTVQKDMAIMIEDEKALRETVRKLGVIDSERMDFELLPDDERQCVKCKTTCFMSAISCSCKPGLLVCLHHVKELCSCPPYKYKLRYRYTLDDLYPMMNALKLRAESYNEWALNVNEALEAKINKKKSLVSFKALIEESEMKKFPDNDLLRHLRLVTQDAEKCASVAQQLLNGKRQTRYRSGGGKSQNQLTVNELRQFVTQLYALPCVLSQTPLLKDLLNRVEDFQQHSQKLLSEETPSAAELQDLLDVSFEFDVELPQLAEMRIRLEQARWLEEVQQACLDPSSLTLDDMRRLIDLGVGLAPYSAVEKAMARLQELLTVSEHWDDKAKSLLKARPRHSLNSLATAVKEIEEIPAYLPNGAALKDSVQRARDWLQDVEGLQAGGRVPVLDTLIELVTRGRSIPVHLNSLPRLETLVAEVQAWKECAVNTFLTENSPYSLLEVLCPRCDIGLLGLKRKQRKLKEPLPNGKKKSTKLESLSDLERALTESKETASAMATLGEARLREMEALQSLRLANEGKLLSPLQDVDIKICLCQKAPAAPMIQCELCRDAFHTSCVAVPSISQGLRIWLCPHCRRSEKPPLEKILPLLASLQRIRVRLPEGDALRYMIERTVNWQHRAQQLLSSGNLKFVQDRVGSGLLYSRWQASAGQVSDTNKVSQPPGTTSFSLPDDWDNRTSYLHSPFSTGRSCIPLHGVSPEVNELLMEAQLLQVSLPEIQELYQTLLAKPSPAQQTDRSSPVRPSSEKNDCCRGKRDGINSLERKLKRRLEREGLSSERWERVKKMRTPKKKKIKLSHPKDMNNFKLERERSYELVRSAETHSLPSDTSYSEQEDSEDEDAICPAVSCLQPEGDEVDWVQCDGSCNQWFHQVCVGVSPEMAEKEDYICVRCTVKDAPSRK
Method in brief: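 KDM5BDeltaAP (200nM final) preincubated 10 min with compound, then 12.5uM H3K4Me3, 25uM a-ketoglutarate, ascorbate, Fe(II), NAD+ and FDH added; 50mM HEPES pH 7.5, 0.01% Tween-20. NADH fluorescence (340/450 nm) change over 30 min, room temperature.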

CNc1ccc2oc(C[C@H]3O[C@@]4(CC[C@H]3C)O[C@H]([C@H](C)C(=O)c3ccc[nH]3)[C@H](C)C[C@H]4C)nc2c1C(=O)O
Potency [1]: 56.2 µM (active)
Potency [2]: 23.8 µM (active)

C#CCN[C@H](C)Cc1ccccc1
Potency [1]: inactive
Potency [2]: inactive

CC(=O)NBr
Potency [1]: inactive
Potency [2]: inactive

O=C1/C(=C/c2ccccc2)C[C@@]2(O)[C@H]3Cc4ccc(O)c5c4[C@@]2(CCN3CC2CC2)[C@H]1O5
Potency [1]: 50.1 µM (active)

O=S1(=O)N(CCN2CC=C(c3c[nH]c4cc(F)ccc34)CC2)c2cccc3c2N1CCC3
Potency [1]: 50.1 µM (active)
Potency [2]: inactive

CC1OC1P(=O)(O)O (configuration not stated)
Potency [1]: inactive

NC(Cc1cc(O)c(O)cc1O)C(=O)O (configuration not stated)
Potency [1]: 44.7 µM (active)
Potency [2]: 7.52 µM (active)

NC(N)=Nc1ccc2[nH]c3c(c2c1)C[C@@]1(O)[C@H]2Cc4ccc(O)c5c4[C@@]1(CCN2CC1CC1)[C@H]3O5
Potency [1]: 22.4 µM (active)
Potency [2]: inactive

CN1CCc2cc(O)cc3c2[C@H]1Cc1ccc(O)c(O)c1-3
Potency [1]: 35.5 µM (active)
Potency [2]: 23.8 µM (active)

CC(C)CC(NP(=O)(O)O[C@@H]1O[C@@H](C)[C@H](O)[C@@H](O)[C@H]1O)C(=O)NC(Cc1c[nH]c2ccccc12)C(=O)O (some centres not stated)
Potency [1]: inactive

O=P(O)(O)C(Cl)(Cl)P(=O)(O)O
Potency [1]: inactive

CC(N)[C@H](O)c1ccc(O)c(O)c1 (some centres not stated)
Potency [1]: 50.1 µM (active)

N#C/C(=C/c1ccc(O)c(O)c1)C(N)=S
Potency [1]: 44.7 µM (active)

NCC(O)c1cc(O)c(O)cc1F (configuration not stated)
Potency [1]: 56.2 µM (active)
Potency [2]: inactive

NC(=O)COc1c(F)cc(SCCNS(=O)(=O)c2ccccc2)cc1F
Potency [1]: inactive

CC(C)(C)OC(=O)NC1[C@H]2CNC[C@@H]12 (some centres not stated)
Potency [1]: inactive
Potency [2]: inactive

CN(N=O)c1cc(O)ccc1O
Potency [1]: 3.55 µM (active)
Potency [2]: inactive

C[C@]12Cc3cn4c(nc3C=C1CCC1C2CC[C@@]2(C)[C@H]1CC[C@@]2(O)C#N)nc1ccccc14 (some centres not stated)
Potency [1]: inactive

O=[N+]([O-])c1cc(O)c(O)c([N+](=O)[O-])c1
Potency [1]: 44.7 µM (active)

CN1CC[C@@]2(C)c3cc(O)ccc3N(C)C12 (some centres not stated)
Potency [1]: 44.7 µM (active)

C[CH2][Hg][S]c1ccccc1C(=O)O
Potency [3]: 2.93 µM (active)
Potency [4]: 9.27 µM (active)
Potency [5]: 5.26 µM (active)
Potency [6]: inactive

CC(C)(O)[C@@H]1[C@H]2OC(=O)[C@@H]1[C@]1(O)C[C@H]3O[C@]34C(=O)O[C@H]2[C@]14C (tested in a mixture with another compound)
Potency [1]: inactive

CCCCCCCCCCCCCC(=O)O[C@@H]1[C@@H](C)[C@@]2(O)[C@@H](C=C(CO)C[C@@]3(O)C(=O)C(C)=C[C@@H]23)C2C(C)(C)[C@@]21OC(C)=O (some centres not stated)
Potency [1]: inactive

CCS(=O)(=O)Nc1cccc(C(=C2CCCCC2)c2cnc[nH]2)c1
Potency [1]: inactive
Potency [2]: inactive

CC(C)NP(=O)(NC(C)C)OP(=O)(NC(C)C)NC(C)C
Potency [1]: inactive
Potency [2]: inactive

CCN1C[C@@]2(COC)C3[C@@H](OC)C4[C@H]1C3([C@@H]1C[C@@]3(O)[C@H](OC(=O)c5ccccc5)[C@@H]1[C@]4(OC(C)=O)[C@@H](O)[C@@H]3OC)[C@H](OC)C[C@H]2O
Potency [1]: inactive

O=c1ccc2[nH]cc(C3=CCNCC3)c2[nH]1
Potency [1]: 56.2 µM (active)
Potency (Furin (Homo sapiens)): 24.1 µM (active)
Potency [2]: 37.7 µM (active)
Potency [7]: 24.1 µM (active)
Potency [8]: 24.1 µM (active)
Potency [6]: 26.7 µM (active)
Potency [9]: 44.1 µM (active)
outcome [10]: inactive
outcome [11]: inactive
Potency [12]: inactive

NC(=O)CI
Potency [1]: 20 µM (active)

C[N+]1(C)C2CCC1CC(OC(=O)c1c[nH]c3ccccc13)C2 (configuration not stated)
Potency [1]: 31.6 µM (active)
Potency [2]: inactive

Nc1ncnc2c1ncn2[C@@H]1O[C@H](COP(=O)(O)CP(=O)(O)OP(=O)(O)O)C(O)[C@H]1O (some centres not stated)
Potency [1]: inactive

C[N+]1(C)CCC(OC(=O)C(c2ccccc2)c2ccccc2)CC1
Potency [1]: 63.1 µM (active)

CCN(CC)c1ncnc2c1ncn2[C@@H]1O[C@H](COP(=O)(O)OP(=O)(O)C(Br)(Br)P(=O)(O)O)[C@@H](O)[C@H]1O
Potency [1]: inactive

CCNC(=O)[C@H]1O[C@@H](n2cnc3c(N)ncnc32)[C@H](O)C1O (some centres not stated)
Potency [1]: inactive

CN(N=O)c1ccc(O)c(O)c1
Potency [1]: 35.5 µM (active)

O=C(NC1CN2CCC1CC2)c1cc2ccoc2cn1 (configuration not stated)
Potency [1]: inactive
Potency [2]: inactive

NCC(CP(=O)(O)O)c1ccc(Cl)cc1 (configuration not stated)
Potency [1]: inactive
Potency [2]: inactive
Potency [6]: inactive
Potency [13]: inactive

COc1ccc2c(c1)C13CCCCC1C(C2)N(C)CC3 (configuration not stated)
Potency [1]: inactive
Potency [2]: inactive

NC(C(=O)O)c1cc(=O)[nH]o1 (configuration not stated)
Potency [1]: inactive
Potency [2]: inactive
Potency [6]: inactive
Potency [13]: inactive

C[N+]1(C)CCOC(O)(c2ccc(-c3ccc(C4(O)C[N+](C)(C)CCO4)cc3)cc2)C1 (configuration not stated)
Potency [1]: inactive
Potency [2]: inactive
Potency [6]: inactive

Cc1sc2ccccc2c1CC1=NCCN1
Potency [1]: 79.4 µM (active)
Potency [2]: 26.7 µM (active)

C[N+]1(C)CCN(c2ccccc2)CC1
Potency [1]: 28.2 µM (active)
Potency [2]: inactive
Potency [6]: inactive

C[C@H](Cc1ccc2c(c1)OC(C(=O)O)(C(=O)O)O2)NC[C@H](O)c1cccc(Cl)c1
Potency [1]: inactive
Potency [2]: inactive

[Cl-].[Cl][Pt].[NH2-].[NH2-].c1ccncc1
Potency [1]: 7.08 µM (active)
Potency [2]: inactive

CCCN(CCC)C1CCc2cccc(O)c2C1 (configuration not stated)
Potency [1]: inactive
Potency [2]: inactive
Potency [6]: inactive
Potency [13]: inactive

CCCN(CCC)C1Cc2cc(OC)c(OC)cc2C1
Potency [1]: inactive
Potency [2]: inactive
Potency [6]: inactive

CCn1cnc2c(Nc3cccc(Cl)c3)nc(N[C@@H]3CCCC[C@@H]3N)nc21
Potency [1]: 8.91 µM (active)
Potency [2]: inactive

c1ccc2c(N3CCNCC3)cccc2c1
Potency [1]: 50.1 µM (active)
Potency [2]: 26.7 µM (active)
Potency [6]: inactive

Nc1cc2c(ncn2CCOCP(=O)(O)O)c(=O)[nH]1
Potency [1]: inactive
Potency [2]: inactive
